Assay results published in ChEMBL document CHEMBL4513216, “Probing the Open Global Health Chemical Diversity Library for Multistage-Active Starting Points for Next-Generation Antimalarials” (ACS Infect Dis, 2020).
In all, about 69,000 compounds went through this assay and about 8,600 (12%) showed an effect of 50% or more. Shown is part of a subset that was picked to be rich in strong results.

Each compound was assayed on Plasmodium berghei (assay: Screen against P. berghei liver stage (PbLuc), transformed with Luciferase, at 10uM). Conditions: tested at 10 uM.
Assay type: functional, HepG2

SMILES | INHIBITION
COc1cccc(-n2cc(-c3ccnc(N[C@H](CO)C(C)C)n3)cn2)c1 | 5.8%
COc1c(CNCc2ccc(Cn3ccnc3)cc2)c(C)nn1C | 16.8%
CN(Cc1cc[nH]n1)C(=O)c1cn(Cc2ccccc2Cl)nn1 | 39.4%
O=C1C(NS(=O)(=O)c2ccc(F)cc2F)CCN1Cc1ccccc1 (stereo not given) | 2.97%
Cc1noc(C)c1CN1CCc2ncnc(-c3ccncc3)c2CC1 | 90.1%
N#CC1COCCN1C(=O)c1ccc2[nH]ccc2c1 (stereo not given) | 19.7%
COc1ccc(F)cc1NC(=O)NCC1(CN2CCOCC2)CC1 | 28.15%
Cc1occc1C(=O)N1CCC2(CC1)C(c1cnn(C)c1)CC(=O)N2C (stereo not given) | 31.3%
CN(C)CC(=O)N1CC2(CCN(C(=O)Nc3ccccc3)C2)C1 | 0.112%
Cc1ccc(NC(=O)Nc2c(O)c3ccccc3oc2=O)cc1 | 41.6%
COCCCNc1nccc(-c2c[nH][nH]c2=O)n1 | 15.2%
CC(C(=O)NCCc1cccs1)N1CCC(n2ccnc2)CC1 (stereo not given) | 42.1%
Cc1ccc(S(=O)(=O)Nc2cnn(C3CCOCC3)c2)cc1C | -52.5%
CCC(C)NS(=O)(=O)c1ccc(C(=O)NC2(C#N)CCC2)cc1 (stereo not given) | 3.13%
COc1ccc(-c2nnsc2C(=O)N2CCN(C(C)=O)CC2)cc1 | 2.49%
CCc1nc(CN2CC[C@@](O)(CCOC)[C@H](C)C2)cs1 | 0.868%
O=C(CN1C(=O)CCC1=O)NCc1nn(C2CCCC2)c2c1CCCC2 | 56.3%
CC(C)c1noc(CCNC(=O)NCC2COc3ccccc3O2)n1 (stereo not given) | 7.24%
CN(Cc1nnc(C2CCC2)o1)C(C(N)=O)c1cccc(F)c1 (stereo not given) | 12.7%
Cc1nc(C2CN(Cc3scnc3C)CCO2)cc(N(C)C)n1 (stereo not given) | 68.9%
Cn1ccc(C(=O)N2CCC3(CCN3c3ncccn3)C2)n1 (stereo not given) | 22.6%
OCC1CCCCN1CCCNCc1cc(O)c2cc(F)ccc2n1 (stereo not given) | 25.7%
CC1CN(c2ccc(C#N)cn2)CCN1c1ccc2nncn2n1 (stereo not given) | -9.69%
COc1ccc(Cl)cc1CCNC(=O)NCc1ncnn1C | -23.5%
Cc1cc(CN2CCCC2c2noc(C(C)C)n2)on1 (stereo not given) | 47%
NC(=O)C1CCCN1C(=O)c1cccc2c1OCO2 (stereo not given) | -27.3%
CC(NS(N)(=O)=O)c1ccc(OCc2ccc(F)cc2)cc1 (stereo not given) | 14.6%
O=C(c1ccnnc1)N1CCN2C[C@H](Oc3cccnc3)C[C@H]2C1 | -10.2%

SMILES | INHIBITION
COc1cc(Cl)cc(C(=O)N2CCC3(CC2)CNC(=O)C3)c1 | 13.7%
CC1CCC(O)(CSc2nnnn2C)CC1 (stereo not given) | 4.52%
CC1(C(=O)N2CCOCC2)CN(Cc2c[nH]cn2)CCO1 (stereo not given) | 39.7%
CN1CCCC(c2cccc(CCC(=O)NCc3ccccn3)n2)C1 (stereo not given) | 3.91%
Cc1csc2c(C3CCN(CCOc4ccccc4F)CC3)nc(C)n12 | 54%
CC(C(=O)O)n1nc(C(F)(F)F)c(Cl)c1C1CC1 (stereo not given) | 7.3%
CC(C)c1ccc(O)c(C(=O)N2CCN(Cc3cscn3)CC2)c1 | 54.9%
CC(C)C[C@@H](CO)n1cc(-c2cncnc2)nn1 | 28.4%
CC(C)Cc1ccc(S(=O)(=O)Nc2ccc(=O)n(C)c2)cc1 | 88.5%
CCC(=O)N1CCCC1c1n[nH]cc1-c1ccccc1F (stereo not given) | -6.73%
Cc1ccc(C(=O)N2C[C@@H]3CN(c4ncccn4)C[C@@H]3C2)cn1 | 76.4%
O=C1CSC(c2ccsc2)c2sccc2N1 (stereo not given) | 20.5%
N#Cc1ccc(CN2CCC(CN3CCOCC3)C2)cc1 (stereo not given) | -11.9%
CC(C)CCC(=O)NC(C)c1nnc2n1CCCCC2 (stereo not given) | 53.8%
Clc1ccccc1-c1nnc(CN2CCCC2Cn2cncn2)o1 (stereo not given) | 27.4%
O=C1CCN(C(=O)NCC(c2ccccc2)c2ccccc2)CCN1 | -61.4%
c1csc(COC[C@H]2CCC[C@]23CN(Cc2ccoc2)CCO3)n1 | 63.7%
CC(C)CNC(=O)C1=NOC2(CCN(Cc3ccc(C(C)C)cc3)C2)C1 (stereo not given) | 80.2%
CCNC(=O)NC(=O)CNC(C)(C)c1ccc2c(c1)OCO2 | -12.2%
O=C(NCC1CCOCC1)[C@@H]1C[C@@H]2CCN(Cc3ccco3)C[C@H]2O1 | 2.74%
Cn1cc(CCNC(=O)CCc2ccc3c(c2)OCO3)cn1 | 31.3%
Cc1ccc(CN2CCc3ncnc(-c4ccncc4)c3CC2)o1 | -4.32%
CCN1CCCC(O)(c2nc(C)c(CCOc3ccccc3Cl)s2)CC1 (stereo not given) | 28%
O=C(c1ccc(S(=O)(=O)NCc2ccon2)cc1)N1CCCCCC1 | -6.21%
Cc1nc2c(c(NCCc3nccs3)n1)CCN(CC1CC1)CC2 | 64.1%
CSc1cccc(CN(C)C(=O)Nc2nc(C)n(C)n2)c1 | 71.8%
COc1cccc(NC(=O)CN(C(C)C)C2CC2)c1 | 20%
